# The panel holds about 83,000 compounds, 20% with a hit somewhere; the sample as a whole holds those more often.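 Interpretation: 100, growth as untreated; towards 0, rising growth inhibition; 0, no net growth; 0 to -100, cell death. Compounds scoring below 10 were considered active.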 Calls of active or inactive are those of the source.
# Test system: A498 renal
# Test: NCI-60 one-dose screen, 48 h (100 = growth as untreated, 0 = no growth, -100 = all killed)
# Conditions: 10 µM unless noted
row,Compound,growth
1,C=C1CCC2C3(C)COC(c4ccccc4)OC3CCC2(C)C1/C=C/C1=CCOC1=O (centres undefined),106% (inactive)
2,CCN(CC)CCOc1ccc(Cl)c(C)c1,103% (inactive)
3,O=C(Oc1ccccc1[N+](=O)[O-])C1CCCN1C(=O)OCc1ccccc1 (centres undefined),95.5% (inactive)
4,CC(=O)Nc1ccc(S(=O)(=O)n2ccc(-c3ccc4c(c3)CCC(C)(C)O4)n2)cc1,21.9% (inactive)
5,CC(C)(C)OC(=O)NCCc1ccc(N=C=S)cc1,70.2% (inactive)
6,COc1cc(C2CC(c3ccc4c(c3)OCO4)=NN2C=O)cc(OC)c1OC (centres undefined),31.2% (inactive)
7,Nc1nc(=O)c2ccccc2s1,131% (inactive)
8,CN1C=CN(Cc2ccc(-c3ccccn3)nc2)[CH-]1.CN1C=CN(Cc2ccc(-c3ccccn3)nc2)[CH-]1.[Au+3],42.9% (inactive)
9,COC(OC)c1ccccc1,132% (inactive)
10,C=C[C@@H]1C[C@H](O)Cc2cc(F)ccc2N1,93.8% (inactive)
11,CN(C)c1ncnc2c1ccn2C1OC(CO)C(O)C1O (centres undefined),68% (inactive)
12,NC1=NN(O)C2=CC([N+](=O)[O-])C=CC2=N1 (centres undefined),109% (inactive)
13,O=C([O][Sn]([O]C(=O)c1ccccn1)([c]1ccccc1)[c]1ccccc1)c1ccccn1,101% (inactive)
14,C=C(C)[C@@H]1C[C@H](O)Cc2cc(F)ccc2N1,111% (inactive)
15,CNC(=S)NNC(=O)C1CC1,109% (inactive)
16,CCOC(=O)C1CCNC(=O)C1=O (centres undefined),110% (inactive)
17,COc1ccc(CNCCCN2C(=O)c3ccc4c5c(ccc(c35)C2=O)C(=O)N(CCCNCCCCNCCCN)C4=O)c(OC)c1OC,80% (inactive)
18,Cc1ccc(S(=O)(=O)C2=C3C(=C(c4ccccc4)c4ccccc43)CN(S(=O)(=O)c3ccc(C)cc3)C2)cc1,87.5% (inactive)
19,COc1cc2c(c(OC)c1OC)-c1ccc(N)c(=O)cc1[C@@H](NC(C)=O)CC2,-12.7% (active)

# Source: PubChem BioAssay (NCI)
